From PubChem BioAssay
Records with an inconclusive call do not appear. The source made the active and inactive calls.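 How the source made its calls, unless noted: active means viability at or below 27.92% in each of two runs, the all-compound median minus 4 SD; inconclusive means no clear call, values can overlap the other calls; inactive means the rest.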

Test: viability of PTEN-null HCT116 cells – cell-based, HCT116 clonal line, CellTiter-Glo, pilot screen (AID 824);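 further: 0% = 20 µM Hyamine control and 100% = vehicle cell control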
Conditions: HCT116 PTEN-deleted viability, 60 h, at 10 µM, hits give low values

| SMILES | viability |
| --- | --- |
| O=C(C1CC1)N1CCCN(C(=O)C2CC2)CC1 | 97.1% (inactive) |
| CN(CCCNC(=O)Cn1cc2c(n1)CCCC2)C1CCCCC1 | 90.2% (inactive) |
| Cc1cc(C(F)(F)F)nc(NCc2ccc(F)cc2)n1 | 86.7% (inactive) |
| O=C(c1coc2ccccc2c1=O)N1CCN(c2cccc(C(F)(F)F)c2)CC1 | 99.9% (inactive) |
| CCc1ccc(-c2nc(C(N)=O)c3[nH]c(=O)n(-c4ccccc4OC)c3n2)cc1 | 24% (active) |
| C=C(C)Cn1c(C2CC(=O)N(c3ccccc3F)C2)nc2ccccc21 (stereo not given) | 105% (inactive) |
| CC(CC1C(C#N)=C(N)OC2=C1C(=O)CCC2)c1ccccc1 (stereo not given) | 99.3% (inactive) |
| CCc1ncc(C(=O)c2ccc(OC)cc2)n1C | 104% (inactive) |
| CC(=O)Nc1nc(CC(=O)c2ccccc2)cs1 | 98.9% (inactive) |
| COc1ccc(-c2[nH]ncc2-c2cnc(C)s2)c(O)c1 | 98.9% (inactive) |
| CCCC(=O)Nc1nc2ccc(OCC)cc2s1 | 85.7% (inactive) |
| O=C(Nc1ccccc1)N1CCN2C(=O)c3ccccc3C12c1ccccc1 (stereo not given) | 89.5% (inactive) |
| COc1ccc(N2C(=O)C3CCCN3C2c2ccc(Cl)cc2)cc1 (stereo not given) | 95.5% (inactive) |
| CN(c1ccccc1)S(=O)(=O)c1cccc(C(=O)N2CCN(c3ccccn3)CC2)c1 | 86.1% (inactive) |
| CCOc1ccc(NC2c3ccccc3C(=O)N2c2ccc(Cl)cn2)cc1 (stereo not given) | 94.6% (inactive) |
| COc1ccc(Nc2nnc(Cc3ccc(Cl)cc3)c(=O)[nH]2)c(OC)c1 | 95.7% (inactive) |
| Cn1c(Cn2c(=O)sc3ccccc32)nnc1SCC(=O)Nc1ccc2c(c1)OCO2 | 99.6% (inactive) |
| COc1cc(OC)cc(C(=O)NCCn2ccc3ccccc32)c1 | 92.3% (inactive) |
| NC(=O)C1CCN(C(=O)c2cc3ccccn3n2)CC1 | 98.2% (inactive) |
| CC(Sc1ccc2nnc(-c3ccc(F)cc3)n2n1)C(=O)O (stereo not given) | 94.2% (inactive) |

| SMILES | viability |
| --- | --- |
| CCOC(=O)Cn1c(=O)oc2cc(S(=O)(=O)N3CCc4ccccc43)ccc21 | 93.8% (inactive) |
| CCOC(=O)c1csc(NC(=O)c2ccccc2)n1 | 99.7% (inactive) |
| CN(C)c1cccc(NC(=O)Cc2ccc(F)cc2)c1 | 84.2% (inactive) |
| CCOC(=O)c1sc2nc3n(c(=O)c2c1C)CCCCC3 | 103% (inactive) |
| CCOc1ccc(C2N(c3ccc(Cl)cc3)C(=O)C3CCCN32)cc1OC (stereo not given) | 95.8% (inactive) |
| CC1CCCCN1S(=O)(=O)c1coc(C(N)=O)c1 (stereo not given) | 96.8% (inactive) |
| Cc1ccc(NC(=O)CCNS(=O)(=O)c2cccc3nonc23)cc1 | 95.5% (inactive) |
| CCOC1=NC(C(=O)O)c2ccccc2/C(=C(/C)Cl)N1 (stereo not given) | 96.8% (inactive) |
| COc1cc(C2N(c3ccccc3)CCN2c2ccccc2)ccc1OC(C)=O | 94.5% (inactive) |
| COc1cc(S(=O)(=O)NCc2ccc3c(c2)OCO3)ccc1Cl | 95.5% (inactive) |
| CCOC(=O)c1cc(-c2ccc(F)cc2)n(CC(=O)Nc2nccs2)c1C | 62.6% (inactive) |
| O=C(C1CCN(S(=O)(=O)c2cccc3cccnc23)CC1)N1CCN(Cc2ccccc2)CC1 | 99.5% (inactive) |
| COc1ccc(Cl)cc1N(CC(=O)N1CCC(C)CC1)S(C)(=O)=O | 92.7% (inactive) |
| CCOC(=O)c1ccc2c(c1)NC(=O)C(N1CCN(c3ccc(OC)cc3)CC1)S2 (stereo not given) | 51.8% (inactive) |
| CS(=O)(=O)NCCCc1ccccc1 | 94.5% (inactive) |
| COc1ccc(C2C(C(=O)NCCN(C)C)c3cc(OC)c(OC)cc3C(=O)N2C)cc1OC (stereo not given) | 104% (inactive) |
| O=C(Nc1nccs1)c1cccc(S(=O)(=O)N2CCOCC2)c1 | 92.6% (inactive) |
| CC(C)C(C(=O)NC(C)(C)C)N1C(=O)c2ccccc2C1=O (stereo not given) | 101% (inactive) |
| CCOc1ccc(Br)cc1/C=N/O | 87.1% (inactive) |
| Cc1ccc(-n2c(SCC(=O)Nc3nccs3)nc3c(c2=O)SCC3)cc1 | 92.2% (inactive) |

Test: RAM pathway blockade in budding yeast – dse1pr::URA3 reporter, 5-FOA selection, pilot screen (AID 869;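 active means inhibition over a set limit, the all-compound mean plus 3 SD, in both replicate runs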;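 further: 0% = DMSO wells with no growth and 100% = 10 µM 1-NA-PP1 with full growth; RAM network block rescues cells from 5-FOA so hits raise OD615 growth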)
Conditions: S. cerevisiae dse1pr::URA3 5-FOA growth, OD615, 2 d; at 10 µM; hits give high values; strain carries analog-sensitive mutant Cbk1 kinase

| SMILES | inhibition |
| --- | --- |
| O=C(C1CC1)N1CCCN(C(=O)C2CC2)CC1 | 2.03% (inactive) |
| CN(CCCNC(=O)Cn1cc2c(n1)CCCC2)C1CCCCC1 | -1.29% (inactive) |
| Cc1cc(C(F)(F)F)nc(NCc2ccc(F)cc2)n1 | 1.39% (inactive) |
| O=C(c1coc2ccccc2c1=O)N1CCN(c2cccc(C(F)(F)F)c2)CC1 | 1.23% (inactive) |
| CCc1ccc(-c2nc(C(N)=O)c3[nH]c(=O)n(-c4ccccc4OC)c3n2)cc1 | 2.18% (inactive) |
| C=C(C)Cn1c(C2CC(=O)N(c3ccccc3F)C2)nc2ccccc21 (stereo not given) | 0.42% (inactive) |
| CC(CC1C(C#N)=C(N)OC2=C1C(=O)CCC2)c1ccccc1 (stereo not given) | 0.91% (inactive) |
| CCc1ncc(C(=O)c2ccc(OC)cc2)n1C | 0.225% (inactive) |
| CC(=O)Nc1nc(CC(=O)c2ccccc2)cs1 | 1.15% (inactive) |
| COc1ccc(-c2[nH]ncc2-c2cnc(C)s2)c(O)c1 | 2% (inactive) |
| CCCC(=O)Nc1nc2ccc(OCC)cc2s1 | 0.615% (inactive) |
| O=C(Nc1ccccc1)N1CCN2C(=O)c3ccccc3C12c1ccccc1 (stereo not given) | 1.29% (inactive) |
| COc1ccc(N2C(=O)C3CCCN3C2c2ccc(Cl)cc2)cc1 (stereo not given) | 1.7% (inactive) |
| CN(c1ccccc1)S(=O)(=O)c1cccc(C(=O)N2CCN(c3ccccn3)CC2)c1 | -0.145% (inactive) |
| CCOc1ccc(NC2c3ccccc3C(=O)N2c2ccc(Cl)cn2)cc1 (stereo not given) | 3.93% (inactive) |
| COc1ccc(Nc2nnc(Cc3ccc(Cl)cc3)c(=O)[nH]2)c(OC)c1 | 1.89% (inactive) |
| Cn1c(Cn2c(=O)sc3ccccc32)nnc1SCC(=O)Nc1ccc2c(c1)OCO2 | 2.34% (inactive) |
| COc1cc(OC)cc(C(=O)NCCn2ccc3ccccc32)c1 | 1.16% (inactive) |
| NC(=O)C1CCN(C(=O)c2cc3ccccn3n2)CC1 | 0.505% (inactive) |
| CC(Sc1ccc2nnc(-c3ccc(F)cc3)n2n1)C(=O)O (stereo not given) | 1.28% (inactive) |

| SMILES | inhibition |
| --- | --- |
| CCOC(=O)Cn1c(=O)oc2cc(S(=O)(=O)N3CCc4ccccc43)ccc21 | -0.605% (inactive) |
| CCOC(=O)c1csc(NC(=O)c2ccccc2)n1 | 0.115% (inactive) |
| CN(C)c1cccc(NC(=O)Cc2ccc(F)cc2)c1 | 1.14% (inactive) |
| CCOC(=O)c1sc2nc3n(c(=O)c2c1C)CCCCC3 | 0.475% (inactive) |
| CCOc1ccc(C2N(c3ccc(Cl)cc3)C(=O)C3CCCN32)cc1OC (stereo not given) | -0.115% (inactive) |
| CC1CCCCN1S(=O)(=O)c1coc(C(N)=O)c1 (stereo not given) | 3% (inactive) |
| Cc1ccc(NC(=O)CCNS(=O)(=O)c2cccc3nonc23)cc1 | 0.755% (inactive) |
| CCOC1=NC(C(=O)O)c2ccccc2/C(=C(/C)Cl)N1 (stereo not given) | 0.25% (inactive) |
| COc1cc(C2N(c3ccccc3)CCN2c2ccccc2)ccc1OC(C)=O | 0.44% (inactive) |
| COc1cc(S(=O)(=O)NCc2ccc3c(c2)OCO3)ccc1Cl | 1.69% (inactive) |
| CCOC(=O)c1cc(-c2ccc(F)cc2)n(CC(=O)Nc2nccs2)c1C | 1.99% (inactive) |
| O=C(C1CCN(S(=O)(=O)c2cccc3cccnc23)CC1)N1CCN(Cc2ccccc2)CC1 | -0.39% (inactive) |
| COc1ccc(Cl)cc1N(CC(=O)N1CCC(C)CC1)S(C)(=O)=O | 0.155% (inactive) |
| CCOC(=O)c1ccc2c(c1)NC(=O)C(N1CCN(c3ccc(OC)cc3)CC1)S2 (stereo not given) | 4.31% (inactive) |
| CS(=O)(=O)NCCCc1ccccc1 | 0.325% (inactive) |
| COc1ccc(C2C(C(=O)NCCN(C)C)c3cc(OC)c(OC)cc3C(=O)N2C)cc1OC (stereo not given) | 1.56% (inactive) |
| O=C(Nc1nccs1)c1cccc(S(=O)(=O)N2CCOCC2)c1 | 1.83% (inactive) |
| CC(C)C(C(=O)NC(C)(C)C)N1C(=O)c2ccccc2C1=O (stereo not given) | -0.63% (inactive) |
| CCOc1ccc(Br)cc1/C=N/O | 0.11% (inactive) |
| Cc1ccc(-n2c(SCC(=O)Nc3nccs3)nc3c(c2=O)SCC3)cc1 | 3.41% (inactive) |
